Only a selection was taken, and hits are over-represented in it overall.
Tg IFNy HTS: T. gondii growth inhibition with IFN-gamma, primary screen, cell-based; activity change, negative = inhibition, % (no concentration beside the values); AID 1259416, 2018; Toxoplasma gondii growth in IFN-gamma-treated host cells; stronger effect = lower value; 69,000 compounds, 3.8% hits; in the data active means activity change below about -70%, passing the limit was not always enough;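 further: host cells are HeLa cells infected with Toxoplasma gondii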
Hits are given with their value; n = inactive; ! = not confirmed by another sample.

SMILES | Tg IFNy HTS
COC(=O)c1cc2c(cc1NC(=O)c1nc(-c3ccc(C)cc3)n3c1CCCCC3)OCO2 | n
COC(=O)c1c(NCc2cc(F)cc(F)c2)c2cccc(Cl)c2[nH]c1=O | -98
O=C(Cn1ncc2c(N3CCN(c4ccccn4)CC3)ncnc21)Nc1ccc(F)c(Cl)c1 | n
CC(=O)N[C@H]1CCN(c2ccnc(C(=O)NCCC3=CCCCC3)c2)C1 | n
Cc1cccc(C[C@H]2CN(C(=O)c3ccoc3)CC[C@@H]2OCC2CC2)c1 | n
COc1ccc(NC(=O)CSCC(=O)O)cn1 | n
Cc1ccc(C)c(NC(=O)CN2C(=O)CCc3cc(S(=O)(=O)N4CCCCC4C)ccc32)c1 (stereo unspecified) | n
O=C(c1ccccc1)c1cc(C(=O)c2ccccc2)c(-c2ccccc2)nc1-c1ccccc1 | -89.3
CSCCCN1CCN(Cc2cccc(F)c2)C(=O)C1 | n
CN(Cc1cccc2cnccc12)C(=O)c1ccccc1C1CCNC1 (stereo unspecified) | n
Cc1nnc(-c2ccccc2-c2ccc(-c3ccn[nH]3)cc2)o1 | n
CC1(C)Cc2c(c(N3CCOCC3)nc3sc(C(=O)NCc4ccco4)c(N)c23)CO1 | n
O=C(CSc1ccccn1)c1ccc(OCc2ccc(F)cc2)cc1 | n
Cc1cc(NC(=O)CSc2nnc3n(Cc4ccccc4)c4ccccc4n23)no1 | n
COc1ccc(-c2nc(C)c(CCNC(=O)C(=O)Nc3ccccc3F)s2)cc1OC | n
CC(C)n1nccc1C(=O)N1CCC(O)(c2cccnc2F)CC1 | n
Clc1cccc(Nc2nnc(-c3ccccc3)c3ccccc23)c1 | n
CCc1ccc(NC(=O)Cn2ncc3c(N4CCN(c5ccccc5)CC4)ncnc32)cc1 | n
COc1ccc(NC(=O)c2nnn(Cc3nc(-c4ccccc4C)oc3C)c2C)c(OC)c1 | n
COCCO[C@H]1CCN(CC2CC2)[C@@H]1Cc1cccnc1 | n
CNC(=O)C[C@H]1C[C@@H]2CN(c3cc(OC)ncn3)C[C@H]2O1 | n
CO[C@@]12[C@@H]3NC3CN1C1=C(C(=O)C(N)=C(C)C1=O)[C@@H]2COC(N)=O (stereo partly specified) | -79.9
CCOc1cc(C(=O)NCCc2sc(-c3ccc(Cl)cc3)nc2C)cc(OCC)c1OCC | n
COc1cccc(Nc2nc(-c3ccncc3)nc3c2CN(C(=O)OC(C)(C)C)CC3)c1 | -75.2
O=S(=O)(NCc1ccccc1)N1CCN(C/C=C/c2ccccc2)CC1 | n
SMILES | Tg IFNy HTS
Cc1ccc2nc(NC(=O)C(C)(C)C)[nH]c(=O)c2c1 | n
Clc1ccc(N2N=C(/C=C/c3cccs3)CC2c2cccs2)cc1 (stereo unspecified) | n
CCC(CC)C(=O)N1CCc2nc(N3CCCC3)nc(C)c2CC1 | n
CCn1c(-c2cc(NC(=O)c3cccnc3)n[nH]2)cc2ccc(OC)cc21 | n
COC(=O)Nc1nc2ccc(S(=O)c3ccccc3)cc2[nH]1 (stereo unspecified) | -75.3!
Cc1n[nH]c(C)c1N=Nc1cc(Cl)cc(Cl)c1 | -91.6
CCN1C(=O)CCc2cc(NS(=O)(=O)c3ccccc3Cl)ccc21 | n
Cc1ccsc1CNC(=O)c1ccc(C#CC(C)(C)O)o1 | n
CC(C)(C)c1cc(C2=NNC(O)(C(F)(F)F)C2)c2c(c1)C(C)(C)CC2 (stereo unspecified) | -100
CCCNC(=O)c1cc2c(s1)CCN2C(=O)c1cccnc1 | n
CC(C)(C)OC(=O)NC(CC(N)=O)C(=O)O (stereo unspecified) | n
CCSc1ccc2c(c1)N(CCCN1CCN(C)CC1)c1ccccc1S2 | -78
COCCCNC(=O)c1nc(-c2ccc(Cl)cc2)n2c1CCCCC2 | n
Cc1ccc(Cl)cc1N1CCN(C(=O)c2csc(C(=O)NC3CC3)n2)CC1 | n
CCC(=O)c1cccc(-c2ccc(NC(C)=O)cc2)c1 | n
COc1cccc(-c2ccc3c(c2)O[C@H](CN(C)Cc2cccnc2)[C@H](C)CN([C@@H](C)CO)S3(=O)=O)c1 | n
Cc1nc(-c2cnccn2)sc1C(=O)Nc1ccc(N2CCOCC2)cc1 | n
CCOC(=O)c1cnc(-c2ccccc2)nc1Nc1ccc(C)cc1 | n
CN(C)CCCN1c2ccccc2Sc2ccc(C(F)(F)F)cc21 | -89!
CC1=C(C(=O)NCCCN2CCCC(C)C2)C2(CCN(S(C)(=O)=O)CC2)OC1=O (stereo unspecified) | n
Cc1cc(C(=O)N2CCC3(CC2)COc2ccccc2S(=O)(=O)N(CC(C)C)C3)no1 | n
CC(C)(O)C#Cc1ccc(C(=O)N2CCn3cncc3C2)cc1 | n
Cc1nc2c(c3c1[nH]c1ccccc13)C(=O)CC(C)(C)C2 | n
CCC(CC)c1nnc(NC(=O)C2CC(=O)N(CCc3c[nH]c4ccc(C)cc34)C2)s1 (stereo unspecified) | n
CCN(CC)S(=O)(=O)c1ccc2c(c1)cc(C(=O)NCCC(C)N1CCCC1)n2C (stereo unspecified) | n
SMILES | Tg IFNy HTS
CC(C)C(=O)c1cc(-c2csc(-c3cnccn3)n2)n2ccccc12 | n
COC(=O)c1c(NCc2ccc(OC)cc2)c2cccc(Cl)c2[nH]c1=O | n
Cc1ncc(-c2ccncc2C)c(C2CCC(CNC(=O)c3oc(C)nc3C)CC2)n1 (stereo unspecified) | n
O=C(c1ccccc1)c1cccc(NC(=O)c2c(F)cccc2Cl)c1 | n
COc1ccc(Cl)cc1C(=O)NCCc1csc(-c2cccc(F)c2)n1 | -90
CC(C)c1cc(C(=O)N2CCCC(c3[nH]ncc3-c3ccccc3)C2)on1 (stereo unspecified) | n
CC(C)(C)n1ccc(C(=O)NC2CC(=O)N(Cc3ccccc3Cl)C2)c1 (stereo unspecified) | n
OCCN1CCN(CCCN2c3ccccc3C=Cc3ccccc32)CC1 | n
CCc1cc(C(C)NC(=O)c2cc(C(C)C)nn2CC)on1 (stereo unspecified) | n
O=C(Nc1ccc(Cl)cc1)c1cnc(NC2CCCCC2)cc1C(F)(F)F | -110
Cc1ccc(C)c(NC(=O)c2ccc(Nc3nnc(C)c4ccccc34)cc2)c1 | -88.1
c1ccc2c(c1)-c1ccccc1C2Cn1cnc2ccccc21 | n
O=C(NCCc1csc(-c2ccc(Cl)cc2)n1)c1ccc(F)cc1 | n
Cc1ccc(CN2CCC(CNC(=O)Cn3c4ccccc4c4cnn(C)c(=O)c43)C2)cc1 (stereo unspecified) | n
Cc1ccc(-c2cn[nH]c2C2CCCN(C(=O)c3c[nH]c(=O)cn3)C2)cc1 (stereo unspecified) | n
CCCCNC(=O)Cn1c(=O)cc(-c2nc(C(C)C)no2)c2ccccc21 | n
COC(=O)c1c(C)nc2n(Cc3ccccc3)c3ccccc3n12 | -84.3
CCC1COC2(CCCN(C(=O)c3cnn4cccnc34)C2)C1 (stereo unspecified) | n
C[C@@H]1CN([C@@H](C)CO)C(=O)c2cc(NC(=O)Nc3ccc4c(c3)OCO4)ccc2O[C@@H](C)CCCCO[C@H]1CN(C)S(=O)(=O)c1ccccc1 | n
O=C(c1cccc(F)c1)N1CCc2c([nH]c3ccccc23)C1c1cccnc1 (stereo unspecified) | -96
CCOc1cccc(C2c3[nH]c4ccccc4c3CCN2C(=O)c2cccc(Cl)c2)c1 (stereo unspecified) | -122
CCc1cc(C(=O)N2CC(=O)N(C3CCCCC3)CC(OCc3ccccc3)C2)no1 (stereo unspecified) | n
OCCOCc1ncn2c1CN(c1ncccn1)CCC2 | n
Cc1ccc(CN2CCCC3(CCN(CC4CC4)CC3)C2)cc1 | n
COC(=O)CCN1CC(OCc2cccc(OC)c2)CN(C(=O)c2ccsc2)CC1=O (stereo unspecified) | n
Cn1cc(C2CC(=O)NC23CCN(C(=O)c2cscn2)CC3)cn1 (stereo unspecified) | n
c1ccc2c(CC3=NCCN3)cccc2c1 | n
CCc1nc(OCC(=O)Nc2c(C)cccc2C)c2ccccc2n1 | n
COc1ccc(NC(=O)CN2C(=O)CCc3cc(S(=O)(=O)N4CCCCC4)ccc32)cc1 | n

Compound activity deposited in PubChem BioAssay by Broad Institute.
